Experimental data: PubChem BioAssay (Tox21)
Results filed as inconclusive are left out. The source made the active and inactive calls. Calls follow the shape of the dose curve; as a rule, active = well fitted cell-killing curve with a large enough effect in the repeat runs; inconclusive = weak or mixed curves, or effect the other way; inactive = flat fitted curve, though single readings scatter.

Test: Caspase-3/7 induction in HepG2 cells by small molecules, qHTS cell viability counter screen (AID 1346981); also: nearly all actives have a fitted effect of over 30% in size
Details: CellTiter-Fluor fluorescence, 17 h; series mostly up to 92.4 µM; activity change, negative = cytotoxicity: at the top concentration
From the text: U.S. Tox21 Program National Center for Advancing Translational Sciences [NCATS] NIH Chemical Genomics Center [NCGC] U.S. Environmental Protection Agency [EPA] National Institutes of Environmental Health Sciences [NIEHS] National Toxicology Program [NTP] U.S. Food and Drug Administration [FDA] Tox21 Assay Overview: Apoptosis is a process of programmed cell death and plays a central role in the development of multicellular organisms. It is a highly regulated process and induces cell death by activating caspases, which are the members of cysteine aspartic acid-specific protease (caspase) family. Caspases involved in apoptosis are classified by their mechanism of action as initiator caspases (caspase-2, -8, -9 and -10) and executioner caspases (caspase-3, -6, and -7). Inhibition of apoptosis results in number of cancers, autoimmune diseases, inflammatory diseases and viral infection. To identify small molecule compounds that induce apoptosis, a homogeneous, luminescent Caspase-Glo 3/7 assay was used. Wild type HepG2 cells were used to screen Tox21 libraries for identifying caspase-3/7 activity inducers. Also cytotoxicity of the compounds was tested in parallel by measuring the cell viability using CellTiter-Fluor assay system in the same wells.
Tox21 Assay Protocol Summary: HepG2 cells were dispensed at 2,000 per well in 5uL of culture medium into white solid bottom 1536-well plates (Corning Life Sciences, Corning, NY) using a Multidrop Combi (Thermo Scientific, Waltham, MA) dispenser. The assay plates were incubated at 37 C and 5% CO2 for 5hr, and then 23nL of compounds dissolved in DMSO and positive control were transferred using a Pintool station ([…], San Diego, CA). The assay plates were incubated at 37C and 5% CO2 for 17hr. For cytotoxicity read, after 16hr incubation at 37C, 1uL CellTiter-Fluor reagent (Promega Corporation, Madison, WI) was added to each well of the assay plates using Flying Reagent Dispenser (FRD, Aurora Discovery, San Diego, CA). After 1hr incubation at 37C and 5% CO2, the fluorescence signal was quantified using a ViewLux plate reader (PerkinElmer, Shelton, CT).
% is scaled to controls: 0 for no effect and ±100 for the full control effect.

| Structure (SMILES) | activity change, negative = cytotoxicity |
| --- | --- |
| C[C@@H]1C[C@H]2[C@@H]3C[C@H](F)C4=CC(=O)C(Cl)=C[C@]4(C)[C@@]3(F)[C@@H](O)C[C@]2(C)[C@@]1(O)C(=O)CO | 6.74% [at 42.5 µM] (inactive) |
| O=Cc1cccc(Br)c1 | -0.314% (inactive) |
| C=C[Si](OC(C)=O)(OC(C)=O)OC(C)=O | 1.38% (inactive) |
| CC(=O)NC(=O)c1ccccc1O | 6.41% [at 42.5 µM] (inactive) |
| c1ccc(Cc2ccccc2)cc1 | 4.93% (inactive) |
| CN1C(C)(C)CC(O)CC1(C)C | 4.05% (inactive) |
| CC1=NN(c2cccc(S(=O)(=O)O)c2)C(=O)C1 | 1.06% (inactive) |
| C=CC(C)(CCC=C(C)C)OC(=O)CC (stereo not given) | -2.48% (inactive) |
| CC(=O)c1ccc2ccccc2c1 | 1.15% (inactive) |
| COc1cc(C(=O)NCc2ccc(OCCN(C)C)cc2)cc(OC)c1OC | -2.25% [at 42.5 µM] (inactive) |
| CCCn1cc[n+](C)c1C | -1.33% (inactive) |
| C=C(C)C(=O)OCCOCCOCCOCCOC(=O)C(=C)C | 4.88% (inactive) |
| CCCCc1ccc2c(n1)[C@@H](c1ccc(OC)cc1C[C@H](C)C(=O)O)[C@H](C(=O)O)[C@H]2c1ccc2c(c1)OCO2 | 3.5% (inactive) |
| CCCC[N+](C)(CCCC)CCCC | 2.14% (inactive) |
| NCCCC[C@H](N[C@@H](CCc1ccccc1)C(=O)O)C(=O)N1CCC[C@H]1C(=O)O | 1.32% [at 42.5 µM] (inactive) |
| O=C(O)c1cc(C(=O)O)cc(C(=O)O)c1 | 9.1% (inactive) |
| CN(C)C(=O)Oc1ccc[n+](C)c1 | 7.53% [at 42.5 µM] (inactive) |
| O=C(O)CC(C(=O)O)S(=O)(=O)O (stereo not given) | -1.51% (inactive) |
| CC(=O)N[C@H]1[C@H]([C@H](O)[C@H](O)CO)OC(C(=O)O)=C[C@@H]1N=C(N)N | 0.139% [at 42.5 µM] (inactive) |
| COc1ccc2cc1Oc1cc3c(cc1OC)CC[N+](C)(C)[C@H]3Cc1ccc(cc1)Oc1c(OC)c(OC)cc3c1[C@@H](C2)[N+](C)(C)CC3 | 7.2% [at 42.5 µM] (inactive) |

| Structure (SMILES) | activity change, negative = cytotoxicity |
| --- | --- |
| O=C(O)CNC(=O)c1ccc(CO)o1 | 3.7% (inactive) |
| CC1OC1C1CCC2(C)OC2C1 (stereo not given) | -2.04% (inactive) |
| CC(=O)c1ccccc1[N+](=O)[O-] | -0.726% (inactive) |
| CCN[C@@H]1C[C@H](N)[C@@H](OC2OC(CN)=CCC2N)[C@H](O)[C@H]1O[C@H]1OC[C@](C)(O)[C@H](NC)[C@H]1O (stereo not given in full) | 3.51% [at 0.349 µM] (inactive) |
| Clc1cc(Cl)cc(Cl)c1 | -0.217% (inactive) |
| NC(=O)N1c2ccccc2CC(=O)c2ccccc21 | -0.683% [at 42.5 µM] (inactive) |
| CCOC(=O)OC(C)OC1=C(C(=O)Nc2ccccn2)N(C)S(=O)(=O)c2ccccc21 (stereo not given) | 9.85% [at 42.5 µM] (inactive) |
| CCCCCC(C)N (stereo not given) | -1.02% [at 42.5 µM] (inactive) |
| O=C1CCCCCCCCCCCCCCO1 | 4.53% (inactive) |
| N[C@H](C(=O)O)[C@@H](O)c1ccc(O)c(O)c1 | 1.14% [at 42.5 µM] (inactive) |
| Cc1nc2ccc(CN(C)c3ccc(C(=O)N[C@@H](CCC(=O)O)C(=O)O)s3)cc2c(=O)[nH]1 | 4.88% [at 42.5 µM] (inactive) |
| Clc1cc(Cl)c(Cl)nc1Cl | 5.24% (inactive) |
| O=C1NC(=O)C2CC=CCC12 (stereo not given) | -1.19% (inactive) |
| CCCCCC(=O)OCCc1ccccc1 | 2.42% (inactive) |
| CC[C@H]1OC(=O)[C@H](C)[C@@H](O[C@H]2C[C@@](C)(OC)[C@@H](O)[C@H](C)O2)[C@H](C)[C@@H](O[C@@H]2O[C@H](C)C[C@H](N(C)C)[C@H]2O)[C@](C)(OC)C[C@@H](C)C(=O)[C@H](C)[C@@H](O)[C@]1(C)O | 2.45% (inactive) |
| CC(=O)Nc1ccc(OCC(O)CNC(C)C)cc1 (stereo not given) | 6.92% [at 42.5 µM] (inactive) |
| CC(C)c1ccc2ncccc2c1 | 7.25% (inactive) |
| O=C(O)c1cn(C2CC2)c2cc(N3CCNCC3)c(F)cc2c1=O | -0.356% [at 42.5 µM] (inactive) |
| CNC(=O)Nc1ccc(Cl)c(Cl)c1 | -0.349% (inactive) |
| CC(=O)OCC(=O)[C@@]1(O)[C@H](C)C[C@H]2[C@@H]3CCC4=CC(=O)C=C[C@]4(C)[C@@]3(F)[C@@H](O)C[C@@]21C | 1.68% [at 42.5 µM] (inactive) |
